Test results taken from PubChem BioAssay (NCATS).
“And” between values parts separate entries of the source, which are not always exact repeats. Equal values may be shown once. Results filed as inconclusive are left out. Values without a mark were called inactive. The source made the active and inactive calls. Calls come from the whole dose curve; as a rule, active = well fitted curve in the direction sought with a large enough effect; inconclusive = small, poorly fitted or top-dose-only effect, or another doubt; inactive = no such curve, though single readings can be large; an effect the other way counts as inactive or inconclusive.

Legend:
[1] = target: Cellular tumor antigen p53 (Homo sapiens) (UniProt P04637); test: Primary qHTS for small molecule compounds that upregulate eGFP-tagged delta133p53alpha (in N-terminal) cells. (AID 2060322); conditions: NCI-H358 eGFP-delta133p53alpha fluorescence, 24 h; activation: stronger effect = higher value; note: nearly all actives have a fitted effect of over 75% in size;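 for activation: cells pre-induced with doxycycline then dosed without doxycycline; series mostly up to about 56 µM; 0% = DMSO vehicle and 100% = reference activator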
Method in brief: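 NCI-H358 cells pre-induced 24 h with 10 ng/ml doxycycline for eGFP-delta133p53alpha, plated dox-free and exposed 24 h at 37C to titrated compounds. Fixed, Hoechst-stained; gated GFP peak intensity by laser scanning cytometry, normalized to DMSO (0%) and 57.5 uM 5-azacytidine (100%).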

[2] = BET inhibitor-based combinations targeting novel dependencies in MECOM-rearranged (r) AML: SET-2 cell line (AID 2202231); conditions: SET-2 AML cells viability, CellTiter-Glo luminescence, 48 h; viability: stronger effect = lower value, concentration not given here; note: nearly all actives have a fitted effect of over 35% in size;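 for viability: plate controls were DMSO treated cells for no effect and wells without cells for full effect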
Method in brief: (§1)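 500 cells/well; 11-pt dose curve; 48 h, standard incubator; CellTiter-Glo luminescence after 15 min RT; DMSO/empty-well normalization; AUC plus Z-AUC (mean-centered within each line).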

[3] = BET inhibitor-based combinations targeting novel dependencies in MECOM-rearranged (r) AML: OCI-AML3 cell line (AID 2202232); conditions: Potency: OCI-AML3 viability; note: nearly all actives have a fitted effect of over 35% in size
Method in brief: as §1

[4] = BET inhibitor-based combinations targeting novel dependencies in MECOM-rearranged (r) AML: MV-4-11 cell line (AID 2202233); note: nearly all actives have a fitted effect of over 45% in size
Method in brief: (§2)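 Cells were plated at 500 per well and exposed to each drug across an 11-point dose range for 48 hr at standard incubator conditions. Viability was read by CellTiter-Glo luminescence, and activity was expressed as AUC and per-cell-line Z-transformed AUC.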

[5] = BET inhibitor-based combinations targeting novel dependencies in MECOM-rearranged (r) AML: HNT-34 cell line (AID 2202234); note: nearly all actives have a fitted effect of over 35% in size
Method in brief: as §2

[6] = BET inhibitor-based combinations targeting novel dependencies in MECOM-rearranged (r) AML: UCSD-AML1 cell line (AID 2202235); note: nearly all actives have a fitted effect of over 40% in size
Method in brief: as §2

[7] = BET inhibitor-based combinations targeting novel dependencies in MECOM-rearranged (r) AML: AML-194 cell line (AID 2202237; note: nearly all actives have a fitted effect of over 40% in size)
Method in brief: as §1

[8] = BET inhibitor-based combinations targeting novel dependencies in MECOM-rearranged (r) AML: AML-191 cell line (AID 2202236; note: nearly all actives have a fitted effect of over 35% in size)
Method in brief: as §1
Potency is the fitted concentration of half-maximal effect.

Chain of Cellular tumor antigen p53 (Homo sapiens) (P04637 whole entry, looked up): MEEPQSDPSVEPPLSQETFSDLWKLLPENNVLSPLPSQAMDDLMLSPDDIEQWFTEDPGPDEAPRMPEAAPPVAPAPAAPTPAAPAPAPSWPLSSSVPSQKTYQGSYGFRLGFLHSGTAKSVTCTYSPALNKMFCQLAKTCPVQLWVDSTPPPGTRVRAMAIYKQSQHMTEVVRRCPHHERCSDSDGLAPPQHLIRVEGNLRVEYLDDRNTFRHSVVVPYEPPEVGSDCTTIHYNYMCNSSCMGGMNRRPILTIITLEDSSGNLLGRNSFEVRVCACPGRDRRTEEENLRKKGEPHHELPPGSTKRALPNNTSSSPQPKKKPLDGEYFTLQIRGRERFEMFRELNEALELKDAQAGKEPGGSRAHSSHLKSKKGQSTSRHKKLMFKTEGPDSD

For `CN(C)c1ccc2nc3ccc(=[N+](C)C)cc-3sc2c1`, the Potency [1] was 17.4 µM (active), the Potency [2] was 5.9 µM (active) and the Potency [3] was 5.25 µM (active). For the same molecule, the Potency [4] was 2.63 µM (active), the Potency [5] was 7.42 µM (active) and the Potency [6] was 9.34 µM (active). The Potency [7] was 4.68 µM (active).

In the case of `Cc1nc2cnc3ccc(C#Cc4cccnc4)cc3c2n1-c1ccc(C(C)(C)C#N)cc1`, the activation [1] is reported as 35.7%, the Potency [2] is reported as 1.66 µM (active) and the Potency [3] is reported as 2.95 µM (active). For the same molecule, the Potency [4] was 0.742 µM (active), the Potency [5] was 0.525 µM (active) and the Potency [6] was 0.296 µM (active). For the same molecule, the Potency [8] was 0.59 µM (active) and the Potency [7] was 0.468 µM (active).

In the case of `CC(C)(Sc1cc(C(C)(C)C)c(O)c(C(C)(C)C)c1)Sc1cc(C(C)(C)C)c(O)c(C(C)(C)C)c1`, the activation [1] is reported as 5.08% and 14.9%, the viability [2] is reported as 103% and the Potency [3] is reported as “inactive”. For the same molecule, the Potency [4] was “inactive”, the Potency [5] was “inactive” and the Potency [6] was “inactive”. For the same molecule, the Potency [7] was 13.2 µM (active).

In the case of `CC(N[C@H]1CCCC[C@H]1NC(=O)c1ccc(Cl)cc1)c1cccc2ccccc12` (stereo partly drawn), the activation [1] is reported as 3.01%, the Potency [2] is reported as 26.3 µM (active) and the Potency [3] is reported as 16.6 µM (active). The Potency [4] was 13.2 µM (active), the Potency [5] was 11.8 µM (active) and the Potency [6] was 11.8 µM (active). The Potency [8] was 11.8 µM (active) and the Potency [7] was 8.33 µM (active).

For `CCCCCNC(=O)N1CCC(CN(Cc2ccc(Cl)cc2)Cc2ccc([N+](=O)[O-])s2)C1` (stereo not drawn), the activation [1] was -3.18%, the Potency [2] was 20.9 µM (active) and the Potency [3] was 18.6 µM (active). For the same molecule, the Potency [4] was 20.9 µM (active) and the Potency [7] was “inactive”.

With `O=c1cc(N2CCOCC2)oc2c(-c3cccc4c3sc3ccccc34)cccc12` the activation [1] was 27.5%, the Potency [2] was 9.34 µM (active) and the Potency [3] was 8.33 µM (active). For the same molecule, the Potency [4] was 4.17 µM (active) and the Potency [8] was 5.9 µM (active).

With `C[C@H]1C[C@@H]2[C@H]([C@@H](O)C[C@@]3(C)[C@H]2CC[C@]3(O)C(=O)CO)[C@@]2(C)C=CC(=O)C=C12` the activation [1] was 5.86%, the viability [2] was 114% and the Potency [3] was “inactive”. For the same molecule, the Potency [4] was “inactive”, the Potency [8] was 0.263 µM (active) and the Potency [7] was 0.209 µM (active).

For `NC(=O)c1cccc(-c2cccc(OC(=O)NC3CCCCC3)c2)c1`, the activation [1] was -16.3%, the viability [2] was 103% and the Potency [3] was “inactive”. For the same molecule, the Potency [5] was “inactive”, the Potency [6] was “inactive” and the Potency [8] was “inactive”. For the same molecule, the Potency [7] was “inactive”.

With `CC(=O)OC1C(C)OC(Oc2c(-c3ccc(O)cc3)oc3cc(O)cc(O)c3c2=O)C(O)C1OC(C)=O` (stereo not drawn) the activation [1] was 34.7%, the viability [2] was 114% and the Potency [3] was “inactive”. For the same molecule, the Potency [5] was “inactive”, the Potency [6] was “inactive” and the Potency [8] was “inactive”. For the same molecule, the Potency [7] was “inactive”.

With `COc1cc(C(=O)NC2CCN(C)CC2)ccc1Nc1ncc2c(n1)N(C1CCCC1)CCC(=O)N2C(C)C` the activation [1] was 7.36%, the Potency [2] was 23.5 µM (active) and the Potency [3] was 14.8 µM (active). The Potency [4] was 6.61 µM (active) and the Potency [7] was 23.5 µM (active).

For `COc1cc(F)c(C(C)C)cc1-c1ccc(C(F)(F)F)cc1CN1C(=O)O[C@H](c2cc(C(F)(F)F)cc(C(F)(F)F)c2)[C@@H]1C`, the activation [1] was -9.08%, the viability [2] was 105% and the Potency [3] was “inactive”. For the same molecule, the Potency [5] was “inactive”, the Potency [6] was “inactive” and the Potency [8] was “inactive”. The Potency [7] was “inactive”.

With `CC[C@]1(O)C[C@H]2CN(CCc3c([nH]c4ccccc34)[C@@](C(=O)OC)(c3cc4c(cc3OC)N(C=O)[C@H]3[C@@](O)(C(=O)OC)[C@H](OC(C)=O)[C@]5(CC)C=CCN6CC[C@]43[C@@H]65)C2)C1` the activation [1] was 54.7%, the Potency [2] was 0.833 µM (active) and the Potency [3] was 0.166 µM (active). The Potency [4] was 0.166 µM (active), the Potency [6] was 0.235 µM (active) and the Potency [8] was 0.263 µM (active). For the same molecule, the Potency [7] was 0.296 µM (active).

In the case of `CC(C)(C#N)c1cc(Cn2cncn2)cc(C(C)(C)C#N)c1`, the activation [1] is reported as 2.42%, the viability [2] is reported as 107% and the Potency [3] is reported as “inactive”. For the same molecule, the Potency [4] was “inactive”, the Potency [8] was “inactive” and the Potency [7] was “inactive”.

In the case of `CN1CCN(c2cc(C(=O)Nc3ccc4c(c3)-c3c(c(C(N)=O)nn3-c3ccc(F)cc3)CC4)c(Cl)cn2)CC1`, the activation [1] is reported as 10.2%, the Potency [2] is reported as 8.33 µM (active) and the Potency [3] is reported as 16.6 µM (active). For the same molecule, the Potency [5] was 7.42 µM (active).

In the case of `Cc1cnc(C(=O)O)c[n+]1[O-]`, the activation [1] is reported as -19.2%, the viability [2] is reported as 122% and the Potency [3] is reported as “inactive”. For the same molecule, the Potency [4] was “inactive”, the Potency [6] was “inactive” and the Potency [8] was “inactive”. For the same molecule, the Potency [7] was “inactive”.

In the case of `CC(C(C)N1CC(=O)NC(=O)C1)N1CC(=O)NC(=O)C1` (stereo not drawn), the activation [1] is reported as 25.1%, the viability [2] is reported as 107% and the Potency [3] is reported as 5.9 µM (active). For the same molecule, the Potency [4] was 1.18 µM (active) and the Potency [8] was 9.34 µM (active).

With `COc1cc2c(cc1OC)CC(=O)N(CCCN(C)C[C@H]1Cc3cc(OC)c(OC)cc31)CC2` the activation [1] was -11.1%, the viability [2] was 111% and the Potency [3] was “inactive”. For the same molecule, the Potency [4] was “inactive”, the Potency [8] was “inactive” and the Potency [7] was “inactive”.

In the case of `COc1cc(S(C)(=O)=O)ccc1Nc1nc2ccc(-c3ccc(NC(=O)[C@H](C)c4ccc(F)cc4)cc3)cn2n1`, the activation [1] is reported as -11.7%, the Potency [2] is reported as 0.235 µM (active) and the Potency [3] is reported as 0.934 µM (active). For the same molecule, the Potency [4] was 1.18 µM (active), the Potency [6] was 1.32 µM (active) and the Potency [7] was 1.32 µM (active).
